From ChEMBL document CHEMBL2218924, “A broad activity screen in support of a chemogenomic map for kinase signalling research and drug discovery” (Biochem J, 2013)

Target: Serine/threonine-protein kinase 10 (Homo sapiens) (UniProt O94804)
Details: at 10 µM

Serine/threonine-protein kinase 10 (Homo sapiens), sequence (O94804 whole entry, looked up): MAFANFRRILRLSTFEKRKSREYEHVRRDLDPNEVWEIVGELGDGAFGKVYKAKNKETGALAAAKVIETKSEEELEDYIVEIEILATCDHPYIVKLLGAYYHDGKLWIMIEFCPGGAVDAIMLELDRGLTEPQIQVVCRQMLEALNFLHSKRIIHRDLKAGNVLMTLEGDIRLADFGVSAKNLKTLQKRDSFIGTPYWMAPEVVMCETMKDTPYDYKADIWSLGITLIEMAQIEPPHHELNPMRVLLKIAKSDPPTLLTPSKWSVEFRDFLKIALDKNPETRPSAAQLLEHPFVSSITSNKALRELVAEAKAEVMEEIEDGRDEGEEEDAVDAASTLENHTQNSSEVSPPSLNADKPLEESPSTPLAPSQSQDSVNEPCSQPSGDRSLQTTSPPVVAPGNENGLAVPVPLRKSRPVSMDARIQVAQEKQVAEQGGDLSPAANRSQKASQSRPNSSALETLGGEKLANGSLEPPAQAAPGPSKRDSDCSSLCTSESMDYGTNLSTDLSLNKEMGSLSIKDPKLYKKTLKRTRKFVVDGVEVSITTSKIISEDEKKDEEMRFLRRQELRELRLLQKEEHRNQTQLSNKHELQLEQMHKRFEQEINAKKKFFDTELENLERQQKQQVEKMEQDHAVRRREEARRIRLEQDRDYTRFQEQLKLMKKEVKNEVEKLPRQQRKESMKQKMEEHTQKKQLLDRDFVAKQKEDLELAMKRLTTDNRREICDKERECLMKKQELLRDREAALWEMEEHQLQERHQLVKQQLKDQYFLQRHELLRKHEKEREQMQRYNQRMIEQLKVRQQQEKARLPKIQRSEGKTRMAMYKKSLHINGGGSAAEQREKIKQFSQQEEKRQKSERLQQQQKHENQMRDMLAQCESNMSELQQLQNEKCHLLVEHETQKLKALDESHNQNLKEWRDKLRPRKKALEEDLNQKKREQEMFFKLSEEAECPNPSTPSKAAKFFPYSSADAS

**Q.** With `CCN(CC)CCCCN1c2ccccc2Oc2ccc(Cl)cc21` as the molecule, how does the residual activity read?
**A.** The residual activity was 100%.

**Q.** Which residual activity does the source give for `O=C1NC(=O)c2cc(Nc3ccc(F)cc3)c(Nc3ccc(F)cc3)cc21` here?
**A.** The residual activity was 32%.

**Q.** How did the residual activity turn out when `COc1cccc(-c2cc(=O)c3ccccc3o2)c1N` was run?
**A.** Its residual activity is 105%.

**Q.** `Cc1cccc(-c2[nH]c(C(C)(C)C)nc2-c2ccc3c(c2)OCO3)n1` was tested. Which residual activity did it give?
**A.** The residual activity was 106%.

**Q.** How did the residual activity turn out when `c1ccc(-c2n[nH]c3c2oc2ccccc23)cc1` was run?
**A.** Its residual activity is 70%.

**Q.** How did the residual activity turn out when `N#C/C(=C(\N)Sc1ccc(N)cc1)c1ccccc1C(F)(F)F` was run?
**A.** Its residual activity is 83%.

**Q.** For `CC(=O)c1ccc(N2CCOCC2)cc1O`, which residual activity is on record?
**A.** Its residual activity is 90%.

**Q.** For `COc1cc2ncnc(Nc3ccc(O)c(Br)c3)c2cc1OC`, which residual activity is on record?
**A.** Its residual activity is 8%.

**Q.** Which residual activity does the source give for `O=C1Nc2cc(Br)ccc2/C1=C1/Nc2ccccc2/C1=N\O` here?
**A.** Its residual activity is 69%.

**Q.** For `COc1cc2ncc(-c3ccccc3)nc2cc1OC`, which residual activity is on record?
**A.** Its residual activity is 88%.

**Q.** `COc1cc2ncnc(Nc3ccc(NC(=O)c4ccccc4)cc3)c2cc1OC` was tested. Which residual activity did it give?
**A.** Its residual activity is 33%.

**Q.** Which residual activity does the source give for `Nc1cccc(-c2cc3c(Oc4cccc(O)c4)ncnc3[nH]2)c1` here?
**A.** The residual activity was 9%.

**Q.** Which residual activity does the source give for `CCC(=O)Nc1ccc2ncnc(Nc3cccc(Br)c3)c2c1` here?
**A.** The residual activity was 33%.

**Q.** `O=C1Nc2ccc(Br)cc2/C1=C\c1cc2c([nH]1)CCCC2` was tested. Which residual activity did it give?
**A.** The residual activity was 76%.

**Q.** `CCN(CC)C(=O)c1ccc(Nc2nc(OCC3CCCCC3)c3nc[nH]c3n2)cc1` was tested. Which residual activity did it give?
**A.** The residual activity was 13%.

**Q.** `CN(C)CCCn1cc(C2=C(c3c[nH]c4ccccc34)C(=O)NC2=O)c2ccccc21` was tested. Which residual activity did it give?
**A.** Its residual activity is 15%.

**Q.** How did the residual activity turn out when `N#CC(C#N)=C(N)/C(C#N)=C/c1ccc(O)cc1` was run?
**A.** Its residual activity is 96%.

**Q.** For `O=C1Nc2ccccc2/C1=C1/Nc2ccccc2/C1=N\OCCC(O)CO` (centres undefined), which residual activity is on record?
**A.** The residual activity was 70%.

**Q.** Which residual activity does the source give for `CC[n+]1c(/C=C/N(C)c2ccccc2)n(-c2ccccc2)c2ccc(-c3nc4ccccc4s3)cc21` here?
**A.** The residual activity was 92%.
